Laboratory results taken from the antibiotic and cytotoxicity screens of Wong et al. (2023).
The whole screen tested about 39,000 compounds, of which about 1,500 (3.8%) were called active. Many of the other results were omitted from the sample, so actives are more common in it than they were.

test system: HSkMC (human skeletal muscle cells); experiment: cytotoxicity call (relative viability < 0.9); settings: 10 µM

| Compound | cytotoxicity call |
| --- | --- |
| C[C@@H]1CN([C@@H](C)CO)S(=O)(=O)c2ccc(C#Cc3ccc(F)cc3)cc2O[C@@H]1CN(C)S(C)(=O)=O | inactive |
| C[C@@H]1CN([C@@H](C)CO)C(=O)Cc2cc(NC(=O)Nc3ccccc3)ccc2O[C@H]1CN(C)Cc1ccc(Oc2ccccc2)cc1 | inactive |
| C[C@@H]1CN([C@@H](C)CO)C(=O)c2cc(N(C)C)ccc2O[C@H]1CN(C)S(C)(=O)=O | inactive |
| C[C@@H]1CCCCO[C@@H](CN(C)Cc2ccc(Cl)c(Cl)c2)[C@H](C)CN([C@H](C)CO)C(=O)c2cc(NC(=O)CCC(F)(F)F)ccc2O1 | inactive |
| C[C@H]1CN([C@@H](C)CO)C(=O)Cc2cc(NC(=O)Cn3cnnn3)ccc2O[C@@H]1CN(C)C(=O)NC1CCCCC1 | inactive |
| C[C@@H]1CN([C@H](C)CO)C(=O)c2cc(NC(=O)Cc3cn(C)c4ccccc34)ccc2O[C@H]1CN(C)C(=O)Nc1ccc(C(F)(F)F)cc1 | inactive |
| C[C@H](CO)N1C[C@H](C)[C@H](CN(C)Cc2ccc(-c3ccccc3)cc2)Oc2ccc(NS(=O)(=O)c3ccccc3)cc2CC1=O | inactive |
| C[C@@H]1CN([C@@H](C)CO)C(=O)Cc2cc(NS(=O)(=O)c3ccc(F)cc3)ccc2O[C@H]1CN(C)S(=O)(=O)c1cn(C)cn1 | inactive |
| C[C@H](CO)N1C[C@H](C)[C@H](CN(C)Cc2ccccc2)Oc2ccc(NC(=O)Nc3ccc(C(F)(F)F)cc3)cc2C1=O | inactive |
| CCc1oc2ccccc2c1C(=O)c1cc(Br)c(O)c(Br)c1 | inactive |
| C[C@@H]1CN([C@H](C)CO)C(=O)c2cc(NC(=O)Nc3ccc(C(F)(F)F)cc3)ccc2O[C@@H]1CN(C)Cc1ccc(-c2ccccc2)cc1 | active |
| Cc1ccc(S(=O)(=O)Nc2ccc3c(c2)C(=O)N([C@H](C)CO)C[C@@H](C)[C@H](CN(C)Cc2ccc(Cl)c(Cl)c2)OCCCC[C@@H](C)O3)cc1 | inactive |
| C[C@@H]1CCCCO[C@@H](CN(C)Cc2ccc(Cl)c(Cl)c2)[C@H](C)CN([C@@H](C)CO)C(=O)c2cc(NC(=O)Nc3ccc4c(c3)OCO4)ccc2O1 | inactive |
| Cc1noc(C)c1NC(=O)N(C)C[C@@H]1Oc2ccc(NC(=O)Cn3cnnn3)cc2CC(=O)N([C@@H](C)CO)C[C@@H]1C | inactive |
| CN(C)C(=O)c1cccc(-c2cccc(-c3nc(C(=O)NC4CCCCC4)cc4c3[C@@H](CCO)N([S@](=O)C(C)(C)C)C4)c2)c1 | inactive |
| C[C@@H]1CN([C@@H](C)CO)C(=O)c2cccc(NC(=O)Nc3cccc4ccccc34)c2O[C@H]1CN(C)S(=O)(=O)c1ccc(F)cc1 | inactive |
| COc1cc2c(cc1OC)CN(C(=O)[C@H]1[C@@H]3C(=O)O[C@@H](c4ccccc4)[C@@H](c4ccccc4)N3[C@@H](c3ccc(O)cc3)[C@]13C(=O)Nc1ccccc13)CC2 | inactive |

| Compound | cytotoxicity call |
| --- | --- |
| C[C@H](CO)N1C[C@H](C)[C@@H](CN(C)Cc2ccc(C(F)(F)F)cc2)Oc2ccc(NC(=O)Nc3ccccc3)cc2C1=O | inactive |
| CC(C)NC(=O)Nc1cccc2c1O[C@H](CN(C)C(=O)NC1CCCCC1)[C@H](C)CN([C@@H](C)CO)C2=O | inactive |
| C[C@H](CO)N1C[C@H](C)[C@@H](CN(C)C(=O)CN(C)C)Oc2cc(-c3cncnc3)ccc2S1(=O)=O | inactive |
| CC[C@@H](C)CCCCC(=O)N[C@@H](CCN)C(=O)N[C@H](C(=O)N[C@@H](CCN)C(=O)N[C@H]1CCNC(=O)[C@H]([C@@H](C)O)NC(=O)[C@H](CCN)NC(=O)[C@H](CCN)NC(=O)[C@H](CC(C)C)NC(=O)[C@@H](Cc2ccccc2)NC(=O)[C@@H](CCN)NC1=O)[C@@H](C)O | inactive |
| C=CC[C@H](CC(=O)N(CCO)Cc1ccccc1)C(=O)N[C@H](COC(=O)[C@@H](CC=C)Cc1ccc(F)cc1)Cc1c[nH]c2ccccc12 | inactive |
| C[C@@H]1CN([C@@H](C)CO)C(=O)Cc2cc(NC(=O)Cc3cn(C)c4ccccc34)ccc2O[C@H]1CN(C)Cc1ccc(-c2ccccc2)cc1 | inactive |
| C[C@@H]1CN([C@H](C)CO)C(=O)Cc2cc(NC(=O)Nc3ccc4c(c3)OCO4)ccc2O[C@@H]1CN(C)S(C)(=O)=O | inactive |
| COc1ccc2c3c(n(c2c1)C)[C@@H](CO)N(C[C@]13CN(C1)S(=O)(=O)c1cn(cn1)C)C(=O)Nc1ccc(cc1)F | inactive |
| CC(C)(O)CC(=O)NCCn1ccc2ncnc(Nc3ccc(Oc4cccc(C(F)(F)F)c4)c(Cl)c3)c21 | inactive |
| C[C@H]1CCCCO[C@@H](CN(C)S(=O)(=O)c2cccs2)[C@@H](C)CN([C@@H](C)CO)C(=O)c2cc(NC(=O)NC3CCCCC3)ccc2O1 | inactive |
| C[C@@H]1CN([C@H](C)CO)C(=O)c2cccc(NC(=O)c3ccc(-c4nccs4)cc3)c2O[C@H]1CN(C)Cc1ccc(Cl)c(Cl)c1 | inactive |
| Cc1ccc(-c2ccc3c(c2)O[C@H](CN(C)C(=O)Nc2ccc(C(F)(F)F)cc2)[C@@H](C)CN([C@@H](C)CO)S3(=O)=O)cc1 | active |
| Cn1c(N)c(C(=O)c2ccco2)c(=O)n(C)c1=O | inactive |
| COc1ccc(CN(C)C[C@H]2OCCCC[C@H](C)Oc3ccc(NC(=O)Nc4ccc(C(F)(F)F)cc4)cc3C(=O)N([C@@H](C)CO)C[C@H]2C)cc1 | active |
| C[C@@H]1CN([C@H](C)CO)C(=O)c2ccccc2-c2ccccc2CO[C@@H]1CN(C)Cc1ccc(Cl)c(Cl)c1 | inactive |
| C[C@H](CO)N1C[C@H](C)[C@@H](CN(C)C(=O)Nc2cccc3ccccc23)OCCCC[C@H](C)Oc2ccc(NS(=O)(=O)c3cccs3)cc2C1=O | active |
| C[C@H]1CN([C@@H](C)CO)C(=O)c2cccc(NC(=O)CCCCCC(=O)Nc3ccccc3N)c2O[C@@H]1CN(C)Cc1ccc(-c2ccccc2)cc1 | active |
